Laboratory results: PubChem BioAssay (NCATS)
Results filed as inconclusive are left out. Unmarked numbers belong to inactive results. The call rests on the fitted dose curve; in most records, active means well fitted inhibition curve with a large enough effect; inconclusive means small, poorly fitted or top-dose-only effect, or effect the other way; inactive means flat fitted curve, though single readings scatter.

The compounds below were run against ATP-dependent 6-phosphofructokinase (Trypanosoma brucei brucei) (UniProt O15648) (assay: qHTS Assay to Find Inhibitors of T. brucei phosphofructokinase: hit validation (AID 492961;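 further: luminescence reports ADP formed as PFK phosphorylates fructose-6-phosphate with ATP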)). Conditions: T. brucei PFK, ADP-Glo luminescence; series mostly up to 51.4 µM; activity change, negative = inhibition: at the top concentration.
Text: NIH Molecular Libraries Probe Production Network [MLPCN] NIH Chemical Genomics Center [NCGC] Grant: 1 R03 MH092153-01 PI Name: Malcolm Walkinshaw, University of Edinburgh NCGC Assay Overview: Various species of the protozoan family Trypanosomatidae are responsible for a range of serious human diseases in tropical and subtropical areas of the world. […] Many of the disorders caused by trypanosomatids are fatal if left untreated, but most currently used drugs are inefficient and toxic. […] Oxidative metabolism involving the mitochondrial tricarboxylic acid cycle and oxidative phosphorylation are repressed in these parasites, and recent RNA interference (RNAi) experiments have shown that even partial depletion of certain individual glycolytic enzymes can lead to the death of cultured parasites. One such glycolytic enzyme, phosphofructokinase (PFK), catalyzes the formation of fructose-1,6-bisphosphate (F1,6BP) and ADP from fructose-6-phosphate (F6P) and ATP, and in many metabolic circumstances makes an important contribution to the control of flux through the glycolytic pathway. As a specific glycolytic target, PFK is particularly attractive as it catalyzes the first irreversible step in glycolysis, and structural and kinetic studies have shown very substantial and essential differences from corresponding host enzymes, allowing for the discovery of parasite-selective inhibitors. The goal of this screen is to find small-molecule inhibitors of T. brucei PFK using a biochemical assay that measures PFK activity as a function of ADP production. A luminescence-based assay for T. brucei PFK activity has been developed which uses luciferase to detect production of ADP. Traditional luciferase-based nucleotide detection reagents rely on ATP production as a direct substrate for the luciferase reaction; however, PFK catalyzes the transfer of a phosphate from ATP to F6P, resulting in the net depletion of ATP. To directly measure the ADP product of the PFK reaction, we used the ADP-Glo detection kit (Promega), which utilizes two separate reactions to 1) deplete all remaining uncatalyzed ATP and 2) convert all remaining ADP to ATP, which is then detected through a traditional luciferase-coupled reaction. Compounds were screened as a concentration-titration series that ranged from 57 uM to 0.7 nM.
NCGC Assay Protocol Summary: Substrate buffer was dispensed into white, solid 1536-well plates at 3uL/well in 0.1M triethanolamine (TEA) buffer, pH 8.0, containing final concentrations of 5 mM MgCl2, 0.01% Tween20, 0.5 mM fructose-6-phosphate (F6P) and 0.1mM ATP. Then, 23 nL of compounds or DMSO were delivered to each well using a pin tool. One uL T. brucei PFK (0.1M TEA, 0.01% Tween20, 0.1% bovine serum albumin (BSA) and 1.25nM PFK, final concentrations) was then dispensed, and plates were incubated at room temperature for 45 min. The luminescent detection reagent, ADP-Glo (Promega), was then added in two steps: the first reagent, ADP-Glo (which converts remaining uncatalyzed ATP), was added at 2.5uL/well and incubated for ten minutes at room temperature, and the second component, Kinase Detection reagent (which converts ADP to ATP as a substrate for luciferase-based luminescence), was added immediately after at 5uL/well, followed by one final ten minute room temperature incubation. The plates were measured on a ViewLux plate reader for luminescent signal using a clear filter with a one second exposure. The %Activity was determined from the corrected luminescence values. As no specific T. brucei PFK inhibitors have been identified in the literature, 1x (1.25nM) and 0x PFK enzyme controls (untreated) were included to normalize %Activity of identified inhibitors; 0x enzyme values corresponded to 100%Activity (full inhibition), while 1x PFK enzyme values were used to normalize 0%Activity (no inhibition). Concentration-response curves were fitted to the signals arising from the resulting luminescence. […]

ATP-dependent 6-phosphofructokinase (Trypanosoma brucei brucei), sequence (O15648 whole entry, looked up): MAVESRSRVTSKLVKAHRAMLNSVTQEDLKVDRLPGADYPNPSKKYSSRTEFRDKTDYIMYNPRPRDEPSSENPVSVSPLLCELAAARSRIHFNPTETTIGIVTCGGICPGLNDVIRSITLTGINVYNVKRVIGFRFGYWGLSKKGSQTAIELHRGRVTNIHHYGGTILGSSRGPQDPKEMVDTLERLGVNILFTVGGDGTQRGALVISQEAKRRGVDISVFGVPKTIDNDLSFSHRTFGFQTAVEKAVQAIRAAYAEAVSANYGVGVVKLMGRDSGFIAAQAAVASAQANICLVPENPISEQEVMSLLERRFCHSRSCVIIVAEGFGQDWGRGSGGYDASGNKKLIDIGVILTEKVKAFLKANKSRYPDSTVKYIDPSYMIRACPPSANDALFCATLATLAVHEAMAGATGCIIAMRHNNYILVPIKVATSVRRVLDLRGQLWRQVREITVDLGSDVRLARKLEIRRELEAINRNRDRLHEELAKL

Structure (SMILES)	activity change, negative = inhibition
CC1(C)CCC(NC(=O)[C@@H](N)CCC(=O)O)CC1	-6.74%
CC(C)N=C(N)/N=C(\N)Nc1ccc(Cl)cc1	12.1% [at 24.3 µM]
Oc1ccc(Cl)c2cccnc12	12.2%
COc1cc(NS(C)(=O)=O)ccc1Nc1c2ccccc2nc2ccccc12	-4.73%
CCCCCCC[N+](CC)(CC)CCCCc1ccc(Cl)cc1	-4.84% [at 24.3 µM]
O=C(O)CNC(=O)c1ccccc1	4.67%
Cc1ccc(O)c2ncccc12	5.94%
CCN1CCC[C@H]1CNC(=O)c1c(OC)ccc(Br)c1OC	0.835%
COc1cc(C(=S)N2CCOCC2)cc(OC)c1OC	-12.7%
CCOc1ccc2nc3cc(N)ccc3c(N)c2c1	2.33%
COC1=CC(=O)C[C@@H](C)[C@]12Oc1c(Cl)c(OC)cc(OC)c1C2=O	4.21%
CCCCC1=NC2(CCCC2)C(=O)N1Cc1ccc(-c2ccccc2-c2nn[nH]n2)cc1	-1.97%
CCCCCC=CCC=CCCCCCCCC(=O)OCC	12.9%
CN1CCN(CCCN2c3ccccc3Sc3ccc(S(=O)(=O)N(C)C)cc32)CC1	-4.24% [at 24.3 µM]
CCOC(=O)COc1ccc2c(C)c(CCN(CC)CC)c(=O)oc2c1Cl	1.2%
COc1ccc(C2C(=O)c3ccccc3C2=O)cc1	-2.04%
CC(=O)N/N=C/c1ccc([N+](=O)[O-])o1	0.285%
CC(=O)Nc1c(I)cc(I)c(C(=O)O)c1I	0.612%
C[C@H](O)C(=O)Nc1c(I)c(C(=O)NC(CO)CO)c(I)c(C(=O)NC(CO)CO)c1I	0.63% [at 24.3 µM]
CCCN1CCCC[C@H]1C(=O)Nc1c(C)cccc1C	-1.8%

Structure (SMILES)	activity change, negative = inhibition
c1ccc(OCc2ccc(CCCN3CCOCC3)cc2)cc1	1.89%
CCN(CC)CCOc1ccc(C(O)(Cc2ccc(Cl)cc2)c2ccc(C)cc2)cc1 (stereo not given)	4.95%
O=C(Nc1ccc(Oc2ccc(Cl)cc2)c(Cl)c1)c1cc(I)cc(I)c1O	-2.2%
CN(C)CCCOc1nn(Cc2ccccc2)c2ccccc12	-3.46% [at 24.3 µM]
OC(CCN1CCCCC1)(c1ccccc1)c1ccccc1	-0.846%
CCCCCCCCCCCCCCCCCC(=O)OCC(O)CO (stereo not given)	15%
CC(C)(C)CC(C)(C)c1ccc(O)c(Cc2ccc(Cl)cc2Cl)c1	0%
O=C1OCCN1/N=C/c1ccc([N+](=O)[O-])o1	5.01%
O=S1(=O)c2cccc3cccc(c23)N1CCCN1CCN(c2ccc(F)cc2)CC1	-1.05%
N[C@@H](Cc1cnc[nH]1)C(=O)O	3.53%
O=C1c2ccccc2C(=O)C1c1ccccc1	2.13% [at 24.3 µM]
CCOC(=O)OC(C)OC1=C(C(=O)Nc2ccccn2)N(C)S(=O)(=O)c2ccccc21 (stereo not given)	10.3%
O=C1CCC(c2ccc(-n3ccnc3)cc2)=NN1	-2.12%
CCC(=O)c1c(O)cc(O)cc1O	-1.13%
CCCCc1nc(Cl)c(CO)n1Cc1ccc(-c2ccccc2-c2nn[nH]n2)cc1	9.95%
CN1C(CCl)Nc2cc(Cl)c(S(N)(=O)=O)cc2S1(=O)=O (stereo not given)	-5.64%
CCn1cc(C(=O)O)c(=O)c2cnc(N3CCCC3)nc21	-2.44% [at 24.3 µM]
COCc1c(C(C)C)nc(C(C)C)c(/C=C/[C@@H](O)C[C@@H](O)CC(=O)O)c1-c1ccc(F)cc1	-0.192%
CC(O)C(=O)O (stereo not given)	0%
COc1cc(OC)cc(OC)c1	-2.8%
